Experimental data published in PubChem BioAssay AID1159580 (chemical genetic matrix, 2015).
“And” between values parts separate entries of the source, which are not always exact repeats. Equal values may be shown once. The campaign covered roughly 5,500 compounds. About 2,000 (36%) were called active. About 18% were inconclusive and are not listed. Cut-off read from the data, not from the text of the source: active = normalized growth mostly below about 0.91 (no sharp cut-off); inconclusive = no clear call, values can overlap the other calls; inactive = mostly above about 0.92. The list shows a part of the results.

Experiment: chemical genetic growth profiling, strain panel (AID 1159580);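 note: tested at 20 µM; growth read once vehicle control cultures reached saturation at 30 °C; 1 = growth at the plate median or of vehicle wells; lower values mean less growth of the strain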
Conditions: S. cerevisiae deletion strains, growth OD

Measured: normalized growth

CC(C)=CCC[C@](C)(O)C1CC=C(C)CC1 (stereo partly specified)
inactive: locus YAL021C, strain ccr4, hits give low values 0.958 | locus YAL026C, strain drs2, hits give low values 0.987 | locus YAL030W, strain snc1, hits give low values 0.994 | locus YBL061C, strain skt5, hits give low values 0.98 | locus YBR009C, strain hhf1, hits give low values 0.996 | locus YBR021W, strain FUR4, hits give low values 0.966 | locus YBR023C, strain chs3, hits give low values 0.981 | locus YBR171W, strain sec66, hits give low values 0.967 | locus YBR229C, strain ROT2, hits give low values 1.02 | locus YBR231C, strain swc5, hits give low values 1 | locus YBR279W, strain paf1, hits give low values 0.99 | locus YCL011C, strain gbp2, hits give low values 0.979 | locus YCL016C, strain dcc1, hits give low values 0.992 | locus YCL029C, strain bik1, hits give low values 1 | locus YCL061C, strain MRC1, hits give low values 0.982 | locus YCL069W, strain vba3, hits give low values 0.987 | locus YCR088W, strain abp1, hits give low values 0.986 | locus YDL005C, strain med2, hits give low values 0.971 | locus YDL035C, strain GPR1, hits give low values 0.984 | locus YDL040C, strain nat1, hits give low values 1 | locus YDL074C, strain BRE1, hits give low values 0.995 | locus YDL101C, strain DUN1, hits give low values 1.02 | locus YDL134C, strain PPH21, hits give low values 1.02 | locus YDL185W, strain tfp1, hits give low values 0.987 | locus YDL192W, strain arf1, hits give low values 0.969 | locus YDR001C, strain nth1, hits give low values 0.994 | locus YDR069C, strain doa4, hits give low values 0.995 | locus YDR101C, strain arx1, hits give low values 0.976 | locus YDR137W, strain rgp1, hits give low values 0.972 | locus YDR159W, strain sac3, hits give low values 1 | locus YDR162C, strain NBP2, hits give low values 1.04 | locus YDR195W, strain ref2 1 | locus YDR297W, strain sur2, hits give low values 1.01 | locus YDR318W, strain mcm21, hits give low values 1 | locus YDR334W, strain swr1, hits give low values 0.985 | locus YDR335W, strain msn5, hits give low values 0.984 | locus YDR388W, hits give low values 1 | locus YDR392W, strain spt3, hits give low values 0.906 | locus YDR502C, strain sam2, hits give low values 0.973 | locus YEL003W, strain gim4, hits give low values 0.983 | locus YEL037C, strain rad23, hits give low values 0.978 | locus YEL061C, strain CIN8 (second series), hits give low values 0.983 | locus YEL061C, strain CIN8, hits give low values 1.02 | locus YER015W, strain faa2, hits give low values 0.987 | locus YER016W, strain bim1, hits give low values 0.987 | locus YER110C, hits give low values 0.982 | locus YER111C, strain swi4, hits give low values 0.969 | locus YER155C, strain BEM2 (second series), hits give low values 0.985 | locus YER155C, strain BEM2, hits give low values 1.02 | locus YER167W, strain BCK2, hits give low values 1.01 | locus YFR010W, strain ubp6, hits give low values 0.976 | locus YGL078C, strain dbp3, hits give low values 0.97 | locus YGL086W, strain mad1, hits give low values 0.976 | locus YGL167C, strain pmr1, hits give low values 0.982 | locus YGL173C, strain kem1, hits give low values 0.981 | locus YGL227W, strain vid30, hits give low values 0.981 | locus YGL240W, strain doc1, hits give low values 0.994 | locus YGL248W, strain PDE1, hits give low values 1.02 | locus YGL253W, strain hxk2, hits give low values 0.959 | locus YGR135W, strain pre9, hits give low values 1.01 | locus YGR252W, strain gcn5, hits give low values 0.962 | locus YHR013C, strain ard1, hits give low values 0.997 | locus YHR027C, strain rpn1, hits give low values 0.999 | locus YHR030C, strain SLT2, hits give low values 1.02 and 1 | locus YHR079C, strain IRE1 (second series), hits give low values 0.98 | locus YHR079C, strain IRE1, hits give low values 0.988 | locus YHR094C, strain hxt1, hits give low values 0.985 | locus YHR129C, strain ARP1, hits give low values 1.02 | locus YHR142W, strain chs7, hits give low values 0.953 | locus YHR200W, strain rpn10, hits give low values 1 | locus YIL066C, strain RNR3, hits give low values 1.02 | locus YIL073C, strain SPO22, hits give low values 1.02 | locus YIL125W, strain kgd1, hits give low values 0.997 | locus YIR030C, strain dcg1, hits give low values 0.991 | locus YJL092W, strain hpr5, hits give low values 0.958 | locus YJL095W, strain BCK1 (second series), hits give low values 0.976 | locus YJL095W, strain BCK1, hits give low values 1.04 and 0.993 | locus YJL115W, strain asf1, hits give low values 0.988 | locus YJL129C, strain trk1, hits give low values 0.973 | locus YJL134W, strain LCB3, hits give low values 1.01 | locus YJL154C, strain vps35, hits give low values 0.995 | locus YJL164C, strain tpk1, hits give low values 1 | locus YJL166W, strain qcr8, hits give low values 0.989 | locus YJL168C, strain set2, hits give low values 0.987 | locus YJL187C, strain SWE1 (second series), hits give low values 1.03 | locus YJL187C, strain SWE1, hits give low values 0.987
